Only some compounds are listed: those with a hit (about 2.2% of all), similar ones and a draw of the others.
SMARCA2 act: activators of SMARCA2 function; 1% of 370,000 active; activation, % at 9.1 µM; MG213 cells, MMTV-luciferase reporter, dexamethasone, overnight; in the data active = activation above about 7.8%
GalR3 antag: human GalR3 antagonism | O60755 | HEK293 GalR3-CNG cAMP membrane potential fluorescence; galR3 body fused to GalR1 C-terminus | inhibition, % at 3 µM | 0.44% of 360,000 active;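 active = inhibition above the screen-wide average plus 3 SD, cut at about 13% in these data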;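 also: forskolin and galanin both at EC90 stimulate the cells; cAMP rise reported by CNG channel membrane potential dye signal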
Target sequence (O60755 1-299 limits assumed): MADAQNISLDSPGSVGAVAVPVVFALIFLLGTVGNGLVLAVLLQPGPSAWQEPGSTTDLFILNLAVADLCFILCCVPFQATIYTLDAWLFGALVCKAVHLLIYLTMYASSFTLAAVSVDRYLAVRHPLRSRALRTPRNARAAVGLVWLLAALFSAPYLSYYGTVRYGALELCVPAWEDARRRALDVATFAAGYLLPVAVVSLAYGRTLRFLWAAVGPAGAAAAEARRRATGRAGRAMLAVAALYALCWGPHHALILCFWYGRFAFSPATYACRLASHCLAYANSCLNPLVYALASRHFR
HIF act: HIF pathway transcriptional activation; U2OS HRE-luciferase reporter, luminescence; normalized: DMSO 0%, desferrioxamine 100%; activation, % at 7.5 µM (by protocol); 0.32% of 300,000 active;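 active = mean activation of at least 10% of the iron chelator positive control signal, with at least half of replicates also reaching 10%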
Hsp70 activator: transcriptional activators of Hsp70; activation, % at 10 µM; 0.04% of 200,000 active; HeLa Hsp70 promoter luciferase reporter, luminescence; scaled: vehicle 0, proteasome-inhibitor control 100%;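 active = activation above the mean across all tested compounds plus 3 SD, cutoff set per campaign, cut at about 5.5% in these data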
GAA850 FXN act: frataxin GAA850 promoter activation; HEK293 lucGAA850 FXN promoter luciferase reporter, 24 h; percent of 10 µM SAHA response; activation, % at 6 µM; AID 540364; 0.56% of 360,000 active;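 active = activation above the average of all compounds screened plus 3 SD, cutoff fixed separately per campaign, cut at about 7.5% in these data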
GAA30 counter: GAA30 FXN promoter activation counter-screen | 66% of 1,900 active | HEK293 lucGAA30 FXN promoter luciferase, 24 h; DMSO = 0%, 5 µM ipriflavone = 100% | AID 588350 | activation, % at 6 µM | shares compounds with GAA850 FXN act;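 active = mean activation above the mean of solvent-only control wells plus 3 SD, cut at about 22% in these data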;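 also: counterscreen of GAA850 promoter hits where activity marks nonselective or luminescence artifacts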
FXN GAA850 conf: GAA850 FXN promoter activation confirmation; shares compounds with GAA850 FXN act; 86% of 1,900 active; activation, % at 6 µM; AID 588351; HEK293 lucGAA850 FXN promoter luciferase reporter, 24 h; 100% = activation by SAHA;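 active = mean activation above a set limit taken from the primary screen, cut at about 8% in these data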
Numbers stand for hits; i = inactive; nt = no result given.

SMILES | SMARCA2 act | GalR3 antag | HIF act | Hsp70 activator | GAA850 FXN act | GAA30 counter | FXN GAA850 conf
CC(C)c1ccc(OCC(=O)N2CCCCCC2)c(Br)c1 | i | i | i | i | 7.8 | 86.1 | 28.9
O=C(CN1C(=O)C2CCCCN2C(=O)c2ccccc21)N1CCCC1 (stereo not given) | i | nt | nt | nt | nt | nt | nt
CCOC(=O)c1cnc2c(N=Nc3cccc(Cl)c3)c(N)nn2c1N | i | i | nt | i | nt | nt | nt
CCN(CC)C(=O)c1cc(-c2ccc(Br)cc2)on1 | i | i | i | i | 8.0 | 111 | 40
CCOc1ccc(/C=C2\SC(=O)N(c3ccc(O)cc3)C2=O)cc1OC | nt | nt | i | nt | nt | nt | nt
Nc1ccc2c(c1)C(=O)c1ccc(Cl)cc1-2 | i | i | nt | nt | i | nt | nt
COC(=O)[C@]12C[C@H](CC(=O)NCCc3ccccc3OC)C(=O)N(Cc3ccc(Cl)cc3Cl)C1=C[C@H](COCc1ccccc1)O[C@@H]2C | i | nt | nt | nt | nt | nt | nt
CC1(C)C2CCC(C2)C1(C)NC(=O)CNCC1CCCCC1 (stereo not given) | i | i | i | i | 10.2 | 30.2 | 14.3
Nc1ccccc1C=C1Cc2ccccc2C1=O | i | i | nt | nt | i | nt | nt
Clc1ccc(-c2cn3cc(Br)ccc3n2)cc1Cl | i | i | i | i | 8.2 | 71 | 22
CCOc1ccc(-n2c(SCC(=O)NN=Cc3ccc(C(=O)O)cc3)nnc2-c2cccnc2)cc1 | i | nt | nt | nt | nt | nt | nt
O=C(CSc1nc2ccccc2nc1N1CCOCC1)N1CCN(c2cccc(C(F)(F)F)c2)CC1 | i | nt | nt | nt | nt | nt | nt
Cc1c(Cl)ccc2sc(NC(=O)c3ccco3)nc12 | i | nt | i | nt | 7.7 | 105 | 38
COc1cc(NC(=O)C2CCCN(S(=O)(=O)c3ccc(C)c(C)c3)C2)cc(OC)c1 (stereo not given) | i | nt | nt | nt | nt | nt | nt
O=C(NCCCN1CCN(c2ccccc2F)CC1)Nc1ccc(F)cc1 | i | i | i | i | i | nt | nt
CCS(=O)(=O)N1Cc2ccccc2CC1C(=O)Nc1ccc(F)cc1 (stereo not given) | i | i | i | nt | i | nt | nt
C=CCn1c(COc2ccc(C)cc2)nnc1SCc1ccc([N+](=O)[O-])cc1 | i | nt | nt | nt | nt | nt | nt
N#C/C(=C/c1ccc(N2CCOCC2)o1)c1ccc(Cl)cc1 | i | i | i | i | 20.3 | 119.4 | 47.1
CCS(=O)(=O)N1Cc2ccccc2CC1C(=O)NC(C)C12CC3CC(CC(C3)C1)C2 (stereo not given) | i | i | i | i | 12.2 | 26.8 | 14.4
CC(C)Cn1cnc2c(SCc3ccccc3F)nc(N)nc21 | i | i | nt | nt | 8.9 | 95 | 35
Cc1ccc(NC(=O)c2ccc([N+](=O)[O-])o2)cc1C | i | i | i | i | 7.7 | 56.1 | 35.0
CCC(C)C(=O)OC1CCC=C2C=CC(C)C(CCC3CC(O)CC(=O)O3)C21 (stereo not given) | i | i | nt | nt | i | nt | nt
CCc1ccc(C(=O)NCC2(c3ccccc3)CCOCC2)o1 | i | i | nt | nt | 7.8 | 95.3 | 24.8
CCOC(=O)c1ccc2[nH]c3c(c2c1)CCCCC3=O | i | i | i | i | 8.1 | 65 | 25
CCOc1ccc(OCCC(=O)NNC(=O)c2nn(C)c(=O)c3ccccc23)cc1 | i | i | i | nt | i | nt | nt
SMILES | SMARCA2 act | GalR3 antag | HIF act | Hsp70 activator | GAA850 FXN act | GAA30 counter | FXN GAA850 conf
O=c1c(O)c(-c2ccccc2)oc2ccccc12 | i | i | nt | nt | 8.7 | 54.8 | 18.0
CCCCNC(=O)C[C@H]1C[C@@]2(C(=O)OC)C(=C[C@H](COCc3ccccc3)O[C@@H]2C)N(Cc2ccco2)C1=O | i | nt | nt | nt | nt | nt | nt
O=C(N/N=C/C(Cl)=C/c1ccccc1)c1ccco1 | i | i | i | i | i | nt | nt
CN(C(=O)c1cccc(COc2ccc(Cl)cc2Cl)c1)c1ccccc1 | i | i | i | i | 8.3 | 102.5 | 38.7
CCCCNC(=O)N(O)C1N(/N=C/c2ccccc2F)C(=S)SC1(C)C (stereo not given) | i | i | i | nt | 8.4 | 26 | i
Cc1ccc(N(O)C(=O)NCCCCNC(=O)N(O)c2ccc(C)cc2)cc1 | i | i | i | nt | 7.7 | 58.8 | 21.1
COC(=O)[C@]1(C#N)CC(=O)N(Cc2ccc(Cl)cc2)[C@@H]1c1ccc(OC)cc1 | i | nt | nt | nt | nt | nt | nt
Cc1c(-c2nc(N)nc(Nc3ccccc3F)n2)oc2ccccc12 | i | i | i | i | 14 | 112 | 48
CCn1c(C)nc2cc(C(=O)N/N=C/c3ccccc3C)ccc21 | i | i | i | i | 12.9 | 93.2 | 36.2
COc1cc2c(cc1OC)/C(=C/C(=O)c1ccccc1F)NCC2 | i | i | i | nt | 8.3 | i | 12.4
N#C/C(=C\C=C\c1ccccc1[N+](=O)[O-])C(=O)NC1CCCCC1 | nt | nt | i | i | 14 | i | 18
COc1ccccc1NC(=O)c1cnc(SCC(=O)NCC2CCCO2)n(C)c1=O (stereo not given) | i | i | i | nt | 9.5 | i | 24
CCCCc1ccc(NC(=O)CC(C)(C)C)cc1 | i | i | i | i | 7.8 | 108 | 38
C/C=C/c1ccc(OCCCCN(C)Cc2ccccc2)c(OC)c1 | i | i | i | nt | 9.5 | i | 13
Cc1cc(=O)[nH]c2c(C)cc(S(=O)(=O)NCc3ccccc3)cc12 | i | i | i | nt | i | nt | nt
CCCS/C(N)=N/N=C/c1cc(C)ccc1O | i | i | i | i | 8.6 | 102 | 33
O=C(c1ccc(OC2CCN(CCc3ccccc3)CC2)cc1)N1CCCC1 | i | i | i | nt | i | nt | nt
COC(=O)C1=C(C)N(C)C(=NCc2cccc(C(F)(F)F)c2)NC1c1ccc(C(F)(F)F)cc1 (stereo not given) | i | i | nt | nt | nt | nt | nt
Cc1ccc(NC(=O)C2CCN(c3ncccn3)CC2)cc1C | i | nt | nt | nt | nt | nt | nt
O=C(COC(=O)/C=C/c1cccc(F)c1)Nc1ccc2[nH]c(=O)[nH]c2c1 | i | i | i | nt | i | nt | nt
COc1ccc(OCC(O)CNC(=O)c2ccc(Br)cc2)cc1 (stereo not given) | i | i | i | i | i | nt | nt
O=C(OCC(=O)c1ccc[nH]1)c1ccc(C(F)(F)F)cc1 | i | i | nt | nt | i | nt | nt
CCCCC[C@H](O)/C=C/[C@H]1C=CC(=O)[C@@H]1C/C=C\CCCC(=O)O | nt | nt | nt | i | nt | nt | nt
O=C(O)/C=C/C(=O)NC1CCCCC1 | i | i | i | i | i | nt | nt
CC(C)Cc1nnc(NC(=O)c2cc3c(s2)CCC3)s1 | i | i | i | nt | 8.2 | 94.6 | 28.8
CCOC(=O)N1CCN(C(=O)C[C@H]2C(=O)N(CCCOC)C3=CCCC[C@@]32C(=O)OCC)CC1 | i | nt | nt | nt | nt | nt | nt
Cc1ccccc1NC(=O)N1CCCC(c2nc(-c3ccc(C(C)C)cc3)no2)C1 (stereo not given) | i | i | i | i | 9.2 | 61 | 28

Compound activity from PubChem.
